Consider twelve molecules from PubChem BioAssay (NCATS).

Each structure is given as a SMILES string. Records with an inconclusive call do not appear. Active and inactive are the calls of the source. Calls come from the whole dose curve; as a rule, active = well fitted inhibition curve with a large enough effect; inconclusive = small, poorly fitted or top-dose-only effect; inactive = flat fitted curve, though single readings scatter.

Holding throughout (test): qHTS profiling for inhibitors of Plasmodium falciparum proliferation (AID 504749); note: nearly all actives have a fitted effect of over 60% in size
Common to all, as to details: P. falciparum in erythrocytes, SYBR Green DNA, 72 h; series mostly up to 28.7 µM

One assay has as its system CP185. The gist of the method:
(§1)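 Parasite proliferation within erythrocytes, 72 h exposure. Endpoint: SYBR Green I fluorescence after overnight lysis at room temperature. Controls: 0.29 uM artemisinin, DMSO.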

A further assay relates to CP191. An outline of the steps:
as §1

The test system of another assay is CP192. An outline of the steps: as §1
The test system of another assay is CP194. The gist of the method: as §1
In the next assay the test system is CP201. The gist of the method: as §1
The subject of the next assay is CP211. An outline of the steps: as §1
A further assay has as its system CP215. An outline of the steps:
as §1

For the next assay, the system named is CP217. An outline of the steps:
as §1

Another assay deals with CP237. An outline of the steps: as §1
A further assay concerns CP238. The gist of the method: as §1
A further assay concerns CP247. An outline of the steps:
as §1

In another assay the test system is CP250. The gist of the method: as §1
A further assay relates to CP252. An outline of the steps: as §1
Another assay relates to CP256. An outline of the steps:
as §1

For another assay, the system named is CP260. The gist of the method:
as §1

The subject of the next assay is CP262. The gist of the method: as §1
A further assay concerns CP265. The gist of the method: as §1
Another assay concerns CP266. An outline of the steps:
as §1

For another assay, the system named is CP268. An outline of the steps: as §1
Potency is the fitted concentration of half-maximal effect.

As to `CC1=CCC(C(C)(C)O)CC1` (stereo unspecified), the Potency result with CP185, with CP191, in the assay with CP192, in the assay with CP194, in the assay on CP201 and with CP211 was “inactive” in each case. Moreover, the Potency result with CP215, in the assay on CP217, in the assay with CP237, with CP238, in the assay with CP247 and in the assay with CP250 was “inactive” each time. In addition, the Potency result with CP252, in the assay on CP256, with CP260, with CP262, in the assay on CP265 and with CP266 was “inactive” in each case. Also, in the assay on CP268, the Potency result was “inactive”.
For `C[C@]12O[C@H](C[C@]1(O)CO)n1c3ccccc3c3c4c(c5c6ccccc6n2c5c31)CNC4=O`, the Potency in the assay on CP185 was 0.316 µM (active); with CP191 it was 0.282 µM (active); in the assay on CP192, 0.379 µM (active); in the assay with CP194, 0.379 µM (active); with CP201, 0.536 µM (active); with CP211, 0.426 µM (active). In addition, the Potency was 0.426 µM (active) in the assay with CP215; 0.316 µM (active) in the assay with CP217; 0.224 µM (active) in the assay with CP237; 0.282 µM (active) in the assay with CP238; 0.224 µM (active) in the assay with CP247; 0.251 µM (active) with CP250. Besides, the Potency in the assay on CP252 was 0.316 µM (active); in the assay with CP256 it was 0.398 µM (active); with CP260, 0.224 µM (active); with CP262, 0.426 µM (active); in the assay with CP265, 0.447 µM (active); with CP266 it was 0.675 µM (active). Also, the Potency in the assay with CP268 was 0.536 µM (active).
On to `CC(C(=O)O)c1ccc(N2Cc3ccccc3C2=O)cc1` (stereo unspecified), for which the Potency result with CP185, with CP191, in the assay on CP192, in the assay on CP194, with CP201 and with CP211 was “inactive” each time. In addition, the Potency result in the assay with CP215, in the assay on CP217, in the assay with CP237, in the assay on CP238, in the assay on CP247 and in the assay on CP250 was “inactive” each time. In addition, the Potency entry in the assay on CP252, in the assay on CP256, in the assay on CP260, with CP262, in the assay with CP265 and with CP266 was “inactive” throughout. The Potency result in the assay with CP268 is “inactive”.
Turning to `CC(=O)Oc1c(C)cc(OCC(O)CNC(C)C)c(C)c1C` (stereo unspecified), the Potency entry with CP185, in the assay with CP191, in the assay with CP192, in the assay with CP194, in the assay with CP201 and in the assay with CP211 was “inactive” in each case. In addition, the Potency result with CP215, in the assay with CP217, with CP237, in the assay on CP238, in the assay with CP247 and in the assay with CP250 was “inactive” each time. In addition, the Potency result in the assay with CP252, in the assay on CP256, in the assay with CP260, in the assay on CP262, in the assay on CP265 and in the assay with CP266 was “inactive” in each case. Also, in the assay on CP268, the Potency result is “inactive”.
Regarding `COCC(=O)Nc1cc(Sc2ccccc2)ccc1N=C(NC(=O)OC)NC(=O)OC`, the Potency entry with CP185, in the assay on CP191, in the assay with CP192, with CP194, in the assay with CP201 and in the assay on CP211 was “inactive” each time. The Potency result in the assay with CP215, with CP217, in the assay on CP237, with CP238, in the assay with CP247 and with CP250 was “inactive” each time. The Potency result with CP252, in the assay on CP256, in the assay with CP260, with CP262, with CP265 and in the assay on CP266 was “inactive” in each case. Further, in the assay with CP268, the Potency entry is “inactive”.
Consider `Nc1ncnc2c1ncn2[C@@H]1O[C@H](COP(=O)(O)OP(=O)(O)OP(=O)(O)O)[C@@H](O)[C@H]1O`, for which the Potency result in the assay on CP185, in the assay on CP191, with CP192, in the assay on CP194, with CP201 and with CP211 was “inactive” each time. The Potency result in the assay with CP215, with CP217, in the assay on CP237, with CP238, with CP247 and in the assay with CP250 was “inactive” each time. Further, the Potency entry with CP252, in the assay with CP256, in the assay with CP260, in the assay with CP262, in the assay with CP265 and in the assay on CP268 was “inactive” each time.
Consider `CCC(=O)NCCC1CCc2ccc3c(c21)CCO3` (stereo unspecified), for which the Potency entry with CP185, in the assay with CP191, in the assay with CP192, in the assay with CP194, in the assay on CP201 and in the assay on CP211 was “inactive” each time. The Potency entry with CP215, in the assay with CP217, in the assay on CP237, in the assay with CP238, in the assay with CP247 and in the assay on CP250 was “inactive” throughout. Also, the Potency entry with CP252, in the assay on CP256, in the assay on CP260, with CP262, in the assay on CP265 and in the assay on CP266 was “inactive” in each case. The Potency entry with CP268 is “inactive”.
As to `CCCC(=O)Nc1ncnc2c1ncn2C1OC2COP(=O)(O)OC2C1OC(=O)CCC` (stereo unspecified), the Potency result with CP185, in the assay on CP191, in the assay with CP192, in the assay on CP194, with CP201 and in the assay on CP211 was “inactive” each time. Besides, the Potency result in the assay on CP215, with CP217, in the assay with CP237, in the assay on CP238, in the assay on CP247 and with CP250 was “inactive” in each case. Also, the Potency result with CP252, with CP256, in the assay with CP260, with CP262, in the assay on CP265 and in the assay on CP266 was “inactive” in each case. The Potency entry in the assay with CP268 was “inactive”.
For the molecule `Nc1c(Br)cc(Br)cc1CNC1CCC(O)CC1` (stereo unspecified), the Potency entry in the assay on CP185, in the assay with CP191, with CP192, in the assay on CP194, in the assay with CP201 and in the assay with CP211 was “inactive” throughout. For the same molecule, the Potency entry with CP215, in the assay with CP217, in the assay on CP238, with CP247, in the assay on CP250 and in the assay with CP252 was “inactive” throughout. Further, the Potency entry with CP256, in the assay with CP260, in the assay with CP262, with CP265, with CP266 and in the assay on CP268 was “inactive” in each case.
Consider `O=C(O)CCC(=O)C(=O)O`, for which the Potency result in the assay with CP185, in the assay with CP191, in the assay with CP192, in the assay with CP194, in the assay with CP201 and in the assay with CP211 was “inactive” each time. The Potency entry with CP215, in the assay with CP217, with CP237, in the assay on CP238, in the assay with CP247 and in the assay on CP250 was “inactive” throughout. In addition, the Potency result in the assay on CP252, in the assay on CP256, in the assay on CP260, in the assay with CP262, in the assay with CP265 and in the assay on CP266 was “inactive” in each case. Also, the Potency result with CP268 is “inactive”.
For `C=CCSSSCC=C`, the Potency result with CP185, in the assay with CP191, in the assay with CP192, with CP194, with CP201 and in the assay on CP211 was “inactive” in each case. Further, the Potency entry in the assay on CP215, in the assay with CP217, in the assay with CP237, in the assay on CP238, in the assay with CP247 and in the assay with CP250 was “inactive” throughout. For the same molecule, the Potency result with CP252, in the assay with CP256, in the assay with CP260, in the assay with CP262, in the assay with CP265 and with CP266 was “inactive” each time. Besides, in the assay with CP268, the Potency entry is “inactive”.
Consider `CCCC(=O)O[C@]1(C(=O)CCl)[C@H](C)C[C@@H]2[C@H]3CCC4=CC(=O)C=C[C@]4(C)[C@@]3(F)C(=O)C[C@@]21C`, for which the Potency in the assay on CP185 is 3.16 µM (active); in the assay on CP191, 0.891 µM (active); in the assay with CP192 it was 4.78 µM (active); in the assay on CP194 it was 3.01 µM (active); in the assay with CP201 it was 3.79 µM (active); with CP211 it was 1.51 µM (active). Moreover, the Potency was 3.79 µM (active) with CP215; 3.16 µM (active) in the assay on CP217; 3.55 µM (active) in the assay with CP237; 3.98 µM (active) in the assay on CP238; 2 µM (active) in the assay with CP247; 1.58 µM (active) in the assay with CP250. Also, the Potency in the assay on CP252 is 3.16 µM (active); in the assay on CP256, 0.794 µM (active); with CP260, 2.82 µM (active); in the assay with CP262, 1.69 µM (active); with CP265 it was 2.82 µM (active); with CP266 it was 3.38 µM (active). Moreover, the Potency in the assay on CP268 was 4.26 µM (active).
